Assay results: ChEMBL document CHEMBL1157539, “Thousands of chemical starting points for antimalarial lead identification” (Nature, 2010)

Each compound was assayed on HepG2 (assay: GSK_TCMDC: Percent inhibition of human HepG2 cell line. Test compounds present at 10uM.).
Type: functional
Work on `COc1ccc(Cl)cc1N1CCN(CCCNC(=O)c2ccc(-c3nc4cc(Cl)c(F)cc4[nH]3)cc2)CC1` yielded an Inhibition of 3%. Work on `Cc1cc(Nc2ccc(C)c(Cl)c2)n2nc(C(F)(F)F)nc2n1` yielded an Inhibition of 2%. Compound `C=C(NC(=O)c1cc(C)cc(C)c1)C(=O)OC` has an Inhibition of 21%. `Cc1noc(C)c1-c1cccc(CNCc2ccc(-c3ccc(-c4nc5cc(C(F)(F)F)ccc5[nH]4)cc3)cc2)c1.O=C(O)C(F)(F)F` showed an Inhibition of 35%. Compound `COC(=O)c1cccc(CNCc2ccc(-c3ccc(-c4nc5cc(C(F)(F)F)ccc5[nH]4)cc3)cc2)c1.O=C(O)C(F)(F)F` has an Inhibition of 22%. `O=C(NC1CCCC1)c1cc2c(=O)n3ccccc3nc2[nH]/c1=N/CCc1ccccc1` was tested, and the Inhibition was 19%. Work on `O=C(N[C@H](CC1CCCCC1)C(=O)NC1CCCc2ccccc21)c1ccc(O)c(-c2cccc([N+](=O)[O-])c2)c1` (stereo not given in full) yielded an Inhibition of 0%. Work on `CCN(CC)CCNC(=O)/C(=C/C=C/c1cc2cc(Cl)c(Cl)cc2[nH]1)OC` yielded an Inhibition of 30%. In the case of `O=C(O)C(F)(F)F.OC1CCCN(Cc2ccc(-c3ccc(-c4nc5ccccc5[nH]4)cc3)cc2)C1` (stereo not given), the Inhibition is reported as 46%. Work on `O=C(Nc1ccc(SC(F)(F)F)cc1)Nc1ccc(Cl)c(Cl)c1` yielded an Inhibition of 15%. `Cc1cccc2nc(-c3ccc(-c4ccc(NC(=O)C5CCN(C)CC5)cc4)cc3)[nH]c12` showed an Inhibition of 28%. `Cc1cc(C(=O)NC2CCN(Cc3ccccc3)CC2)ccc1-c1nc2cc(Cl)c(Cl)cc2[nH]1` was tested, and the Inhibition was 7%. For `Cc1cc(OCCCNc2nc(NCCc3ccc(O)cc3)nc(N3CCNCC3)n2)c(Cl)c(C)c1Cl.O=C(O)C(F)(F)F`, the Inhibition was 54%. `COc1cc2nc(N3CCC(CNC(=O)c4ccc(-c5ccc(C(=O)N(C)C)cc5OCCO)cc4)CC3)nc(N)c2cc1OC` showed an Inhibition of 0%. `CCCCOC(=O)[C@H](CCC)NC(=O)c1ccc(NS(=O)(=O)c2ccc3nc(N)[nH]c(=O)c3c2)cc1` was tested, and the Inhibition was 66%. Work on `COc1ccc(NC(=O)[C@H](Cc2ccccc2)Nc2cc(C)nc(NCCc3ccccc3OC)n2)cc1.O=C(O)C(F)(F)F` yielded an Inhibition of 10%. In the case of `Cc1ccccc1C1CCN(c2ccc(NC(=O)c3ccc(Cl)nc3)cc2)CC1.O=C(O)C(F)(F)F`, the Inhibition is reported as 43%. `Br.CCCc1cc(OCCCOc2ccccc2)ccc1OCCCON1C(=N)N=C(N)NC1(C)C` showed an Inhibition of 68%. Work on `COc1ccc2nc(SC(C)C(=O)c3c[nH]c4ccccc34)[nH]c2c1` (stereo not given) yielded an Inhibition of 0%. `Cc1ccc(C)c(C2CCN(CCCCNC(=O)c3ccc(NC(=O)c4ccc(Cl)cc4)cc3)CC2)c1` was tested, and the Inhibition was 15%. `Cc1cccc2nc(-c3ccc(-c4ccc(CNC(C)C)cc4)cc3)[nH]c12.O=C(O)C(F)(F)F` was tested, and the Inhibition was 12%. `C=CCc1ccc(C[C@H](NC(=O)OC(C)(C)C)C(=O)OC)cc1` gave an Inhibition of 77%. `O=C(Nc1ccccc1)N(Cc1cccc(-c2ccc(CNCCc3ccccc3)cc2)c1)C1CCN(Cc2ccccc2)CC1.O=C(O)C(F)(F)F` showed an Inhibition of 100%. `CCN(CC)C(C)(C)CN(Cc1ccc(-c2ccc(C(F)(F)F)cc2)cc1)C(=O)Cn1c(CCc2cccc(F)c2F)nc(=O)c2ccccc21.O=C(O)C(O)C(O)C(=O)O` showed an Inhibition of 53%. In the case of `CN1CCC(C(=O)Nc2cccc(-c3ccc(-c4nc5cc(F)ccc5[nH]4)cc3)c2)CC1`, the Inhibition is reported as 12%. `COc1cc(NC(=O)/C=C/c2cc3ccccc3n2C)ccc1OCCN(C(C)C)C(C)C.Cl` gave an Inhibition of 16%. Work on `Cc1ccc(C)c(NC(=O)Nc2ccc(Nc3nc(C)cc(N4CCOCC4)n3)cc2)c1` yielded an Inhibition of 88%. `COc1cc(C(=O)N2CCOC(CCN3CCC[C@H]3C(=O)Nc3ccccc3)(c3ccc(Cl)c(Cl)c3)C2)cc(OC)c1OC` (stereo not given in full) gave an Inhibition of 3%. Work on `COc1ccc2nc3cc(Cl)ccc3c(NCCCCN)c2c1.Cl` yielded an Inhibition of 52%. Work on `CC(C)(C)NC(=O)c1ccc(Oc2ccc(OC(F)(F)F)cc2)c(NC(=O)C(C)(C)C)c1` yielded an Inhibition of 0%. For `CCCCN(CCCC)CCCCNc1c2ccc(Cl)cc2nc2ccc(OC)cc12.Cl`, the Inhibition was 68%. For `COc1ccc(-c2nc(NC(=O)CS(=O)(=O)c3ccc(F)cc3)sc2C)cc1`, the Inhibition was 20%. Compound `CCOc1ccc(-c2n[nH]c(C(F)(F)F)c2-c2ccccc2OC)c(O)c1` has an Inhibition of 22%. In the case of `CCN1CCc2c1cc(C(=O)N[C@@H](Cc1ccccc1)[C@H](O)CNC(C)(C)c1cccc(C(F)(F)F)c1)cc2N1CCCCS1(=O)=O`, the Inhibition is reported as 6%. In the case of `Cc1cccc2nc(C(=O)Nc3nc(CN4CCC(C)CC4)cs3)cn12`, the Inhibition is reported as 0%. Work on `COc1ccc2nccc(N3CCC(CCNCc4ccc5c(n4)NC(=O)CS5)CC3)c2c1.Cl` yielded an Inhibition of 55%. In the case of `CCCCNC(=O)[C@@H]1CCCN1C(=O)c1ccc(O)c(-c2ccc(Cl)c(Cl)c2)c1`, the Inhibition is reported as 0%. Compound `O=C(Nc1ccc(Cn2nc(Cl)c(N3CCCNCC3)cc2=O)cc1)Nc1ccc(-c2ccccc2)cc1.O=C(O)C(F)(F)F` has an Inhibition of 89%. Compound `Cc1noc(C)c1CN1Cc2ccccc2OC2(CCN(Cc3c[nH]c4cnccc34)CC2)C1.O=C(O)C(F)(F)F` has an Inhibition of 19%. `O=C(O)C(F)(F)F.O=S(=O)(c1ccccc1)n1ccc2cc(Nc3ncnc4cc(C#C[C@H]5CCCN5)sc34)ccc21` was tested, and the Inhibition was 50%.
